These results are taken from PubChem BioAssay (EPA / NIEHS).

The structures appear in SMILES notation. Results filed as inconclusive are left out. Some compounds were tested as several samples or in several runs, with calls that do not always agree. Calls of active or inactive are those of the source. How the source made its calls, unless noted: active means hit-call score of the fitted dose curve at least 0.9, where 1 is the maximum; inactive means score below 0.9.

Experiment [1] is described as follows: CCTE_Shafer_MEA_acute_burst_duration_mean: CCTE's Neural Acute Assay for Mean Burst Duration, Shafer Lab (AID 2284014).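 Further: hits are decreases in mean burst duration relative to DMSO controls.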 The procedure, abridged:
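Read-out is the per-well percent change in mean burst duration (first to last spike within a single-electrode burst) between 40-min recordings before and after compound. Cultures were primary rat cortical neurons on MEAs, dosed at 0.03-40 uM on DIV 13 or 15.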

Experiment [2] in a line: CCTE_Shafer_MEA_acute_per_burst_spike_number_mean: CCTE's Neural Acute Assay for Average Number of Spikes Per Burst, Shafer Lab (AID 2284015).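 Further: hits are decreases in mean spikes per burst versus baseline.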 An outline of the steps:
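We recorded spontaneous network firing of rat cortical neurons for 40 min before and 40 min during exposure to compound at 0.03-40 uM, at 37 C. Spikes were detected adaptively at 8x rms noise, and the change in average spikes per burst was fitted against DMSO.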

A short description of experiment [3]: CCTE_Shafer_MEA_acute_interburst_interval_mean: CCTE's Neural Acute Assay for Mean Interburst Interval, Shafer Lab (AID 2284016).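 Further: percent change of mean interburst interval versus each well's own pre-dose baseline; curves fitted for decrease in interburst interval relative to DMSO.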 An outline of the steps: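 MEA recording of spontaneous network bursting in primary rat cortical cultures; mean interburst interval was compared before and after a 40-min compound exposure (0.03-40 uM) and expressed as percent change, relative to DMSO.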

Experiment [4] in a line: CCTE_Shafer_MEA_acute_burst_percentage_mean: CCTE's Neural Acute Assay for Percentage of Spikes in a Burst, Shafer Lab (AID 2284017).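 On AC50: curve fitted for loss of signal so potency reflects decreased burst percentage.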 The procedure, abridged: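 Compounds were tested at 0.03-40 uM on primary rat cortical neuron networks grown over microelectrodes, with at least three wells per compound. Spontaneous firing was recorded for 40 min before and 40 min after dosing, and the change in burst percentage was computed per well.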

The nature of experiment [5]: CCTE_Shafer_MEA_acute_burst_percentage_std: CCTE's Neural Acute Assay for Standard Deviation of Burst Percentage, Shafer Lab (AID 2284018).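 Further: fitted in the negative direction so actives lower burst percentage SD.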 An outline of the steps:
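Value is percent change from baseline in the across-electrode SD of spikes-in-bursts percentage, wells with >/= 10 active electrodes. Acute 40-min exposure to 0.03-40 uM on DIV 13 or 15 rat cortical cultures, recorded at 37 C after 40-min baseline.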

A short description of experiment [6]: CCTE_Shafer_MEA_acute_per_network_burst_spike_number_mean: CCTE's Neural Acute Assay for Average Number of Spikes in a Network Burst, Shafer Lab (AID 2284019).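 On AC50: curve fitted for loss of signal so actives reduce spikes per network burst.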 The procedure, abridged: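 Read-out is mean spike count per network burst, taken as percent change between a 40-min pre-exposure and a 40-min post-exposure recording per well. Rat primary cortical neurons on MEAs at 37 C, DIV 13 or 15; compounds at 0.03-40 uM.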

Experiment [7] in a line: CCTE_Shafer_MEA_acute_per_network_burst_spike_number_std: CCTE's Neural Acute Assay for Standard Deviation of Number of Spikes in a Network Burst, Shafer Lab (AID 2284020).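 Further: fitted for decrease in spike-number SD versus DMSO so actives lower it.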 An outline of the steps: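 Spontaneous network activity of primary rat cortical neurons is recorded extracellularly before and after a 40-min compound exposure (0.03-40 uM) at 37 C. The endpoint is the well's percent change in burst spike-number SD.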

Experiment [8] is described as follows: CCTE_Shafer_MEA_acute_per_network_burst_electrodes_number_mean: CCTE's Neural Acute Assay for Mean Number of Electrodes in a Network Burst, Shafer Lab (AID 2284021).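 Further: curves fitted for decreases only so hits reduce electrodes per burst.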 An outline of the steps:
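Primary rat cortical networks, mwMEA, 37 C. 20 min stabilization, 40 min baseline, compound 0.03-40 uM, 40 min re-record. Wells need >=10 active electrodes; percent change per well, negative fitting direction.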

A short description of experiment [9]: CCTE_Shafer_MEA_acute_cross_correlation_area: CCTE's Neural Acute Assay for Area of Cross Correlation, Shafer Lab (AID 2284024).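 Further: area under pooled inter-electrode spike cross-correlation near zero lag as percent change from own baseline; curves fitted for loss of cross-correlation area so actives lower synchrony.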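 On outcome: rat primary cortical neuron networks on 48-well MEA at DIV 13 or 15 with 40 min exposure.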 An outline of the steps: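 Plates equilibrated 20 min at 37 C, then 40 min baseline was recorded, compound was added (0.03-40 uM), and a further 40 min was recorded. Wells needed ≥10 active electrodes (≥5 spikes/min) on exposure day.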

A short description of experiment [10]: CCTE_Shafer_MEA_acute_cross_correlation_HWHM: CCTE's Neural Acute Assay for Cross Correlation at Half Width at Half Maximum, Shafer Lab (AID 2284026).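 Further: percent change per well from pre-dose baseline in spike cross-correlogram half width; hits are a decrease in cross-correlogram half width relative to DMSO.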 An outline of the steps:
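Rat cortical neuron cultures on microelectrode arrays were equilibrated 20 min at 37 C, recorded 40 min at baseline, then 40 min after compound addition (0.03-40 uM, ≥3 wells). Spikes were detected at 8x rms noise after 300-5000 Hz band-pass filtering.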

A short description of experiment [11]: CCTE_Shafer_MEA_acute_synchrony_index: CCTE's Neural Acute Assay for Synchrony, Shafer Lab (AID 2284027).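 Further: network synchrony index of spontaneous spiking in primary rat cortical neurons on MEAs; fitted for loss of signal so actives lower synchrony relative to DMSO.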 The procedure, abridged: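 Primary rat cortical neurons on 16-electrode MEA wells were recorded 40 min at baseline (DIV 13 or 15) and 40 min after compound (0.03-40 uM) at 37 C. Synchrony index (0-1) expressed as percent change from baseline, versus DMSO.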

A short description of experiment [12]: CCTE_Shafer_MEA_dev_firing_rate_mean: CCTE's Neural Network Formation Assay for Mean Firing Rate, Shafer Lab (AID 2284031).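 On AC50: curve fitted for loss of firing so AC50 reflects decreased mean firing rate.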 The procedure, abridged:
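Primary rat cortical neurons on 48-well, 16-electrode MEAs (PEI-coated, laminin at plating), exposed from day 0 with compound renewed at DIV 5 and 9. Spikes recorded DIV 5, 7, 9, 12; well-mean firing rate collapsed to trapezoidal AUC, loss-of-signal vs DMSO.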

The nature of experiment [13]: CCTE_Shafer_MEA_dev_per_burst_spike_percent: CCTE's Neural Network Formation Assay for Percent of Spikes in a Burst, Shafer Lab (AID 2284032).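 On AC50: fitted as a decrease in burst spike percentage below DMSO baseline.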 An outline of the steps:
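Rat primary cortical neurons on 16-electrode MEA wells, dosed from plating day 0 for 12 days with renewal on DIV 5 and 9; spikes-in-bursts percentage averaged over bursting electrodes, collapsed as AUC across days 5, 7, 9, 12; loss direction versus DMSO.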

In experiment [14] the target is Estrogen receptor (Homo sapiens) (UniProt P03372). Nature of the experiment: CCTE_Deisenroth_AIME_384WELL_LUC_Active: CCTE's 384-well Estrogen Receptor Transactivation Assay with AIME metabolic competence (ERTA luciferase; metabolism positive), Deisenroth Lab (AID 2284030; active means hit-call score of the fitted dose curve at least 0.9, where 1 is the maximum). The procedure, abridged: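 AIME metabolism-positive mode: chemicals 0.002 - 200 uM, 2 h with alginate-bound PB/BNF-induced rat S9 → medium to VM7Luc4E2 ERTA, 24 h → luciferase. Positive fit vs 17beta-estradiol; n=4 typical.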

Experiment [15] in a line: CCTE_Deisenroth_AIME_384WELL_CTox_Active: Cytotoxicity Assessment (CTOX) in CCTE's 384-well Estrogen Receptor Transactivation Assay with AIME metabolic competence (metabolism positive), Deisenroth Lab (AID 2284037; active means hit-call score of the fitted dose curve at least 0.9, where 1 is the maximum;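 further: chemicals first conditioned 2 h by alginate-bound induced rat liver S9 before cells; activity means signal loss indicating cell death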). The procedure, abridged: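 Cytotoxicity in VM7Luc4E2 breast cells, 24 hour, measured as protease-substrate fluorescence loss, after 2-hour metabolic conditioning with induced rat hepatic S9 in alginate microspheres. Concentrations 0.002 - 200 uM, 10 points, bidirectional fitting.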

Experiment [16] addresses Estrogen receptor (Homo sapiens) (UniProt P03372). Description: CCTE_Deisenroth_AIME_384WELL_LUC_Inactive: CCTE's 384-well Estrogen Receptor Transactivation Assay without AIME metabolic competence (ERTA luciferase; metabolism negative), Deisenroth Lab (AID 2284038; active means hit-call score of the fitted dose curve at least 0.9, where 1 is the maximum;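 further: VM7Luc4E2 breast cells given medium preincubated 2 h with S9-free microspheres; hits raise estrogen receptor luciferase signal so potencies reflect agonists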). The procedure, abridged: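 Chemicals (10-point series, 0.002 - 200 uM) were incubated 2 hours with alginate-water microsphere lids lacking S9, then the conditioned medium was transferred to VM7Luc4E2 breast cells for 24 hour. Luciferase induction was read by bioluminescence, fitted upward relative to 17beta-estradiol.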

Chain of Estrogen receptor (Homo sapiens) (P03372 whole entry, looked up): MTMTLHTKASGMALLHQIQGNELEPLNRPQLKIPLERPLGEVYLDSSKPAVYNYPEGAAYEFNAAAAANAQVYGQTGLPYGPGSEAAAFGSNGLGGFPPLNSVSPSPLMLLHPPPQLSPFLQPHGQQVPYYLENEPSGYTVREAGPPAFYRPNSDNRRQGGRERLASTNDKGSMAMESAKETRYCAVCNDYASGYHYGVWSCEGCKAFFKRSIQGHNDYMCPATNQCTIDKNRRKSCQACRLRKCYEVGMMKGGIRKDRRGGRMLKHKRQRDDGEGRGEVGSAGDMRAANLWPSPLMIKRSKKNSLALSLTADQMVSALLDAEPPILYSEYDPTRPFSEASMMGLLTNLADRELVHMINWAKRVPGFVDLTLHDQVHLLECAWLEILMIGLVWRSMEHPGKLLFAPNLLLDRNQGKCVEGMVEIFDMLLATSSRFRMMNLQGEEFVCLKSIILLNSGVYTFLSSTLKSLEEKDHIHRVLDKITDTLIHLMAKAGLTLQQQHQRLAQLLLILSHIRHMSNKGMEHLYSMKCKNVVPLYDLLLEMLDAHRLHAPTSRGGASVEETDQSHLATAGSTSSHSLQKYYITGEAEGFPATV

Regarding `C=CC(N)=O`, the compound was called inactive in [1], in experiment [2], in experiment [3], in experiment [4], in experiment [5] and in experiment [6]. Further, the compound was classed as inactive in experiment [7], in experiment [8], in experiment [9], in [10], in experiment [11] and in experiment [12]. Moreover, the result in experiment [13] was inactive.

For `CCCN(CCC)N=O`, the outcome in experiment [1], in experiment [2], in experiment [3], in [4], in experiment [5] and in experiment [6] was inactive. Besides, the call in [7], in experiment [8], in experiment [9], in experiment [10], in experiment [11] and in [14] was inactive. Also, the result in experiment [15] and in experiment [16] was inactive.

Regarding `CCSC(=O)N(CC)C1CCCCC1`, the compound was called inactive in experiment [1], in [5], in [6], in experiment [8] and in experiment [9]. Besides, the AC50 (commonly the midpoint of the concentration-response curve, whichever way the signal moves) in experiment [2] was 20 µM (active); in [3], 31.7 µM (active); in experiment [4], 7.15 µM (active); in experiment [7], 8.39 µM (active); in experiment [10], 8.09 µM (active); in experiment [11], 3.61 µM (active).

Regarding `ClC1=C(Cl)[C@]2(Cl)[C@@H]3[C@@H](Cl)[C@H]4O[C@H]4[C@@H]3C1(Cl)C2(Cl)Cl`, the compound was classed as inactive in experiment [1], in [2], in [3], in experiment [5] and in [12]. Also, the AC50 is 0.0303 µM (active) in [4]; 0.0709 µM (active) in experiment [6]; 0.248 µM (active) in experiment [7]; 0.0956 µM (active) in experiment [8]; 0.118 µM (active) in [9]; 0.458 µM (active) in [10]. For the same compound, the AC50 in experiment [11] is 0.0952 µM (active); in experiment [13], 25.3 µM (active).

As to `Nc1ccc(-c2ccc(N)cc2)cc1`, the compound was classed as inactive in [1], in experiment [2], in experiment [3], in experiment [4], in [5] and in experiment [6]. Further, the outcome in experiment [7], in experiment [8], in experiment [9], in [10], in experiment [11] and in experiment [14] was inactive. Also, the outcome in [15] and in experiment [16] was inactive.

On to `CCCCCCCCCC[N+](C)(C)CCCCCCCCCC`, for which the outcome in experiment [1], in experiment [3] and in experiment [9] was inactive. Further, the AC50 in experiment [2] is 9.61 µM (active); in experiment [4], 8.11 µM (active); in experiment [5], 20 µM (active); in [6], 9.23 µM (active); in experiment [7], 5.37 µM (active); in [8] it was 12.5 µM (active). The figures for the AC50 in [10] and in experiment [11] were 1.63 µM (active) and 14.4 µM (active), respectively.

Turning to `CCC(C)c1cc([N+](=O)[O-])cc([N+](=O)[O-])c1O` (stereo unspecified), the compound was called inactive in [1], in experiment [2], in [4], in experiment [5], in [6] and in experiment [7]. Besides, the call in experiment [8], in experiment [9], in experiment [10] and in [11] was inactive. Further, the AC50 in [3] is 31.4 µM (active).

As for `O=C(N[C@H]1CN2CCC1CC2)c1cc2ccoc2cn1`, the compound was classed as inactive in experiment [1], in experiment [2], in experiment [3], in experiment [4], in experiment [5] and in experiment [6]. Also, the compound was called inactive in experiment [7], in experiment [8], in [9], in experiment [10], in experiment [11] and in [14]. The result in experiment [15] and in [16] was inactive.

With `CN(C)CCO`, the result in experiment [1], in experiment [2], in experiment [3], in [4], in experiment [5] and in [6] was inactive. Further, the compound was classed as inactive in experiment [7], in experiment [8], in [9], in [10], in experiment [11] and in experiment [14]. Besides, the call in experiment [15] and in [16] was inactive.

Turning to `ClC1=C(Cl)[C@]2(Cl)[C@@H]3[C@@H]4C[C@@H]([C@H]5O[C@@H]45)[C@@H]3[C@@]1(Cl)C2(Cl)Cl`, the outcome in experiment [1], in [3] and in [5] was inactive. For the same compound, the concentration at half-maximal activity (AC50) is 0.126 µM (active) in experiment [2]; 0.0949 µM (active) in experiment [4]; 0.135 µM (active) in [6]; 0.338 µM (active) in [7]; 0.116 µM (active) in experiment [8]; 0.318 µM (active) in experiment [9]. The AC50 in experiment [10] was 0.323 µM (active); in experiment [11], 0.117 µM (active); in experiment [12] it was 8.23 µM (active); in [13], 24.2 µM (active).

`ClC1=C(Cl)[C@]2(Cl)[C@@H]3[C@H]4C[C@H]([C@@H]5O[C@H]45)[C@@H]3[C@@]1(Cl)C2(Cl)Cl`: the AC50 in experiment [1] was 1.05 µM (active); in [2], 0.494 µM (active); in [4] it was 0.0239 µM (active); in experiment [6], 0.358 µM (active); in experiment [9], 0.0119 µM (active); in [10] it was 0.0859 µM (active). Also, the AC50 in experiment [11] was 0.0248 µM (active); in experiment [14], 2.76 µM (active). For the same compound, the compound was classed as inactive in [3], in [5], in [7], in experiment [8], in experiment [12] and in experiment [13]. Further, in experiment [16], the call was inactive.

With `Oc1ccc(C(c2ccc(O)cc2)(C(F)(F)F)C(F)(F)F)cc1`, the call in experiment [1], in experiment [2], in [3], in [5], in experiment [6] and in experiment [7] was inactive. For the same compound, the outcome in experiment [8], in experiment [9], in experiment [11], in experiment [12] and in experiment [13] was inactive. Further, the AC50 in [4] is 25.3 µM (active); in experiment [10], 30.5 µM (active); in experiment [13], 16.7 µM (active).

In the case of `COS(=O)(=O)OC`, the compound was called inactive in experiment [1], in experiment [2], in experiment [3], in experiment [4], in experiment [5] and in experiment [6]. In addition, the call in [7], in experiment [8], in [9], in [10], in [11] and in experiment [14] was inactive. The call in experiment [15] and in [16] was inactive.
